According to PubChem BioAssay AID1159580 (chemical genetic matrix, 2015):
Hit rate of the full screen: of about 5,500 compounds, about 2,000 (36%) were called active. Not shown: some 18% with an inconclusive outcome. Cut-off read from the data, not from the text of the source: active = normalized growth mostly below about 0.91 (no sharp cut-off); inconclusive = no clear call, values can overlap the other calls; inactive = mostly above about 0.92. Some of the results follow.

Experiment: chemical genetic growth profiling, strain panel (AID 1159580);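 note: tested at 20 µM; growth read once vehicle control cultures reached saturation at 30 °C; 1 = growth at the plate median or of vehicle wells; lower values mean less growth of the strain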
Conditions: growth OD

Measured: normalized growth

COC(=O)C[C@H]1C(C)(C)[C@@H](O)[C@@H]2CC3=C4CC(O)O[C@@H](c5ccoc5)[C@]4(C)CCC3[C@@]1(C)C2=O (some centres not stated)
inactive: S. cerevisiae deletion strains, locus YJL187C, strain SWE1, active compounds read low 1.03 | S. cerevisiae deletion strains, locus YJR066W, strain TOR1, active compounds read low 0.962 | S. cerevisiae deletion strains, locus YJR075W, strain HOC1, active compounds read low 0.99 | S. cerevisiae deletion strains, locus YKL009W, strain mrt4, active compounds read low 0.985 | S. cerevisiae deletion strains, locus YKL068W, active compounds read low 0.98 | S. cerevisiae deletion strains, locus YKL085W, strain MDH1 (second series), active compounds read low 0.99 | S. cerevisiae deletion strains, locus YKL085W, strain MDH1, active compounds read low 0.99 | S. cerevisiae deletion strains, locus YKL160W, strain elf1, active compounds read low 0.998 | S. cerevisiae deletion strains, locus YKL190W, strain CNB1, active compounds read low 1 | S. cerevisiae deletion strains, locus YKR001C, strain vps1, active compounds read low 0.98 | S. cerevisiae deletion strains, locus YKR026C, strain gcn3, active compounds read low 1.02 | S. cerevisiae deletion strains, locus YKR091W, strain srl3, active compounds read low 1.01 | S. cerevisiae deletion strains, locus YLL001W, strain dnm1, active compounds read low 0.994 | S. cerevisiae deletion strains, locus YLL026W, active compounds read low 1.02 | S. cerevisiae deletion strains, locus YLL041C, strain sdh2, active compounds read low 1.02 | S. cerevisiae deletion strains, locus YLR027C, strain aat2, active compounds read low 1.04 | S. cerevisiae deletion strains, locus YLR039C, strain RIC1, active compounds read low 0.981 | S. cerevisiae deletion strains, locus YLR058C, strain SHM2, active compounds read low 1 | S. cerevisiae deletion strains, locus YLR102C, strain apc9, active compounds read low 0.99 | S. cerevisiae deletion strains, locus YLR113W, strain HOG1, active compounds read low 0.971 | S. cerevisiae deletion strains, locus YLR221C, strain rsa3, active compounds read low 1.06 | S. cerevisiae deletion strains, locus YLR258W, strain gsy2, active compounds read low 0.99 | S. cerevisiae deletion strains, locus YLR262C, strain YPT6 (second series), active compounds read low 1.01 | S. cerevisiae deletion strains, locus YLR268W, strain sec22, active compounds read low 1.02 | S. cerevisiae deletion strains, locus YLR320W, strain mms22, active compounds read low 1.06 | S. cerevisiae deletion strains, locus YLR342W, strain FKS1, active compounds read low 1.02 | S. cerevisiae deletion strains, locus YLR357W, strain rsc2, active compounds read low 1.04 | S. cerevisiae deletion strains, locus YLR370C, strain arc18, active compounds read low 1 | S. cerevisiae deletion strains, locus YLR371W, strain rom2, active compounds read low 0.96 | S. cerevisiae deletion strains, locus YLR384C, strain iki3, active compounds read low 0.999 | S. cerevisiae deletion strains, locus YLR418C, strain cdc73, active compounds read low 0.946 | S. cerevisiae deletion strains, locus YML016C, strain PPZ1, active compounds read low 1.01 | S. cerevisiae deletion strains, locus YML032C, strain rad52, active compounds read low 0.983 | S. cerevisiae deletion strains, locus YML120C, strain ndi1, active compounds read low 0.995 | S. cerevisiae deletion strains, locus YML124C, strain tub3, active compounds read low 0.981 | S. cerevisiae deletion strains, locus YMR058W, strain fet3, active compounds read low 1.04 | S. cerevisiae deletion strains, locus YMR078C, strain ctf18, active compounds read low 0.957 | S. cerevisiae deletion strains, locus YMR125W, strain sto1, active compounds read low 1.02 | S. cerevisiae deletion strains, locus YMR129W, active compounds read low 1.02 | S. cerevisiae deletion strains, locus YMR205C, strain PFK2, active compounds read low 1.03 | S. cerevisiae deletion strains, locus YMR223W, strain ubp8, active compounds read low 0.988 | S. cerevisiae deletion strains, locus YMR231W, strain pep5, active compounds read low 1.02 | S. cerevisiae deletion strains, locus YMR263W, strain SAP30, active compounds read low 0.983 | S. cerevisiae deletion strains, locus YMR307W, strain GAS1, active compounds read low 1.09 | S. cerevisiae deletion strains, locus YNL067W, strain RPL9B, active compounds read low 0.967 | S. cerevisiae deletion strains, locus YNL071W, strain lat1, active compounds read low 1 | S. cerevisiae deletion strains, locus YNL153C, strain GIM3, active compounds read low 0.978 | S. cerevisiae deletion strains, locus YNL183C, strain NPR1, active compounds read low 0.987 | S. cerevisiae deletion strains, locus YNL209W, strain ssb2, active compounds read low 1 | S. cerevisiae deletion strains, locus YNL233W, strain BNI4, active compounds read low 1.02 | S. cerevisiae deletion strains, locus YNL248C, strain rpa49, active compounds read low 1.05 | S. cerevisiae deletion strains, locus YNL250W, strain rad50, active compounds read low 0.944 | S. cerevisiae deletion strains, locus YNL271C, strain bni1, active compounds read low 0.981 | S. cerevisiae deletion strains, locus YNL298W, strain CLA4, active compounds read low 0.981 | S. cerevisiae deletion strains, locus YNL307C, strain MCK1, active compounds read low 0.994 | S. cerevisiae deletion strains, locus YNL322C, strain KRE1 (second series), active compounds read low 1.04 | S. cerevisiae deletion strains, locus YNR049C, strain mso1, active compounds read low 1.01 | S. cerevisiae deletion strains, locus YNR052C, strain pop2, active compounds read low 0.975 | S. cerevisiae deletion strains, locus YOL006C, strain TOP1, active compounds read low 1.12 | S. cerevisiae deletion strains, locus YOL012C, strain htz1 0.701 | S. cerevisiae deletion strains, locus YOL147C, strain pex11, active compounds read low 0.985 | S. cerevisiae deletion strains, locus YOR001W, strain rrp6, active compounds read low 1.06 | S. cerevisiae deletion strains, locus YOR061W, strain CKA2, active compounds read low 1 | S. cerevisiae deletion strains, locus YOR069W, strain VPS5, active compounds read low 1.01 | S. cerevisiae deletion strains, locus YOR070C, strain gyp1, active compounds read low 1.02 | S. cerevisiae deletion strains, locus YOR080W, strain dia2, active compounds read low 1.03 | S. cerevisiae deletion strains, locus YOR083W, strain WHI5, active compounds read low 0.988 | S. cerevisiae deletion strains, locus YOR106W, strain vam3, active compounds read low 0.954 | S. cerevisiae deletion strains, locus YOR136W, strain idh2, active compounds read low 0.999 | S. cerevisiae deletion strains, locus YOR144C, strain elg1, active compounds read low 0.99 | S. cerevisiae deletion strains, locus YOR184W, strain ser1, active compounds read low 1.03 | S. cerevisiae deletion strains, locus YOR231W, strain MKK1, active compounds read low 0.983 | S. cerevisiae deletion strains, locus YOR265W, strain rbl2, active compounds read low 1 | S. cerevisiae deletion strains, locus YOR270C, strain vph1, active compounds read low 1.05 | S. cerevisiae deletion strains, locus YOR290C, strain snf2, active compounds read low 0.953 | S. cerevisiae deletion strains, locus YOR316C, strain cot1, active compounds read low 0.985 | S. cerevisiae deletion strains, locus YPL051W, strain arl3, active compounds read low 1.04 | S. cerevisiae deletion strains, locus YPL078C, strain atp4, active compounds read low 0.976 | S. cerevisiae deletion strains, locus YPL106C, strain sse1, active compounds read low 1.04 | S. cerevisiae deletion strains, locus YPL240C, strain hsp82, active compounds read low 1.01 | S. cerevisiae deletion strains, locus YPL256C, strain CLN2, active compounds read low 1.01 | S. cerevisiae deletion strains, locus YPR119W, strain clb2, active compounds read low 0.977 | S. cerevisiae deletion strains, locus YPR141C, strain kar3, active compounds read low 0.977 | S. cerevisiae deletion strains, locus YPR163C, strain tif3, active compounds read low 0.989 | S. cerevisiae deletion strains, locus YPR167C, strain met16, active compounds read low 0.971 | S. cerevisiae deletion strains, strain wtn01, active compounds read low 1 | S. cerevisiae strains, strain wild type, active compounds read low 1.03
